Measurements: PubChem BioAssay (NCI)
“And” between values parts separate entries of the source, which are not always exact repeats. Equal entries are not always repeated. This is part of a sample that, as a whole, favours compounds with a hit. Of some 83,000 tested, about 20% had one in any assay.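 Step 1: grow cells in 96-well plates. Step 2: add test compound at a single concentration. Step 3: incubate 48 h. Step 4: record percent growth.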 The source made the active and inactive calls. How the source made its calls: active means growth percent below 10; inactive means the rest.

What follows are compounds tested on MDA-MB-468 breast (assay: NCI-60 one-dose screen, 48 h (100 = growth as untreated, 0 = no growth, -100 = all killed)). Conditions: 10 µM unless noted.

| Compound | growth |
| --- | --- |
| Nc1ncn([C@@H]2O[C@H](CO)[C@@H](O)[C@H]2O)c(=O)n1 | 33.2% (inactive) |
| c1ccc2c(c1)CCN(NCCN1CCCC1)C2 | 109% (inactive) |
| CCc1ccc(CNc2ccc(N3CCOCC3)c(C(=O)O)c2)cc1 | 101% (inactive) |
| COc1ccc(CCN2C(=O)CCC3=C2CCCC3=O)cc1OC | 105% (inactive) |
| COC(=O)C1(CC(C)=O)NC(=S)NC(=O)C1C#N (stereo not given) | 96% (inactive) |
| COc1cc(OCc2cccc(-c3ccc(C(O)c4nccs4)cc3)c2C)cc(OC)c1CNCCNC(C)=O (stereo not given) | 92.1% (inactive) |
| CC(=O)Oc1cccc(OC(C)=O)c1OC(C)=O | 97.6% (inactive) |
| OCc1cnccc1NCCCCOc1ccc(Oc2ccccc2)cc1 | 30.5% (inactive) |
| COc1cc2nc3cc([N+](=O)[O-])ccc3c(NCCCNCC(C)(C)O)c2cc1OC | -57.7% (active) |
| CCN(Cc1ccc(CN(CC)C(=O)C(Cl)(Cl)Cl)cc1)C(=O)C(Cl)(Cl)Cl | 62.5% (inactive) |
| O=C(NOCCO)c1ccc2cncn2c1Nc1ccc(I)cc1F | 107% (inactive) |
| COC(=O)/C=C1/SC(=Nc2cccc(Cl)c2)N(CCc2c[nH]c3ccc(O)cc23)C1=O | 24.7% (inactive) |
| O=C(O)CC1Cc2ccccc2C1C(=O)O (stereo not given) | 106% (inactive) |
| COc1ccc(-n2[nH]c3c(cnc4ccccc43)c2=O)cc1 | 108% (inactive) and 99.5% (inactive) |
| O=C(Nc1cccc(-n2cc(-c3ccncc3)c(-c3cc(O)cc(Cl)c3)n2)c1)Nc1ccc(Cl)c(C(F)(F)F)c1 | 5.22% (active) |
| CC(C)(C)[Si](C)(C)OCC1OC(n2cnc3c(N)ncnc32)CC1OS(C)(=O)=O (stereo not given) | 99.7% (inactive) |
| O=C(Nc1ccc(F)cc1)c1cc(-c2ccc(F)cc2F)ccc1O | -7.21% (active) |
| CC1=C(CCC(C)N(C)Cc2ccc(OCCCN3CCCC3)cc2)C(C)(C)CCC1 (stereo not given) | -18.6% (active) |
| CCOC(=O)C(=Cc1cccc(Br)c1)C(=O)OCC | 31% (inactive) |
| Cc1nn(-c2ccccc2)c2c1N=c1s/c(=C\c3ccc(C(F)(F)F)cc3)c(=O)n1CN2 | 44.1% (inactive) |

| Compound | growth |
| --- | --- |
| CCc1c2c(nc3ccc(OCc4ccc(B(O)O)cc4)cc13)-c1cc3c(c(=O)n1C2)COC(=O)[C@]3(O)CC | -48.4% (active) |
| COCCNC(C)=O | 96.1% (inactive) |
| CC1(C)Cc2c(sc3ncn4nc(-c5ccc(O)cc5)nc4c23)CO1 | 61.4% (inactive) |
| C[N+](C)=c1ccc2nc3c(cc(Nc4ccccc4)c4ccccc43)oc-2c1 | -14.8% (active) |
| C=CCOc1cccc(/C=C/C(=O)c2sc(Nc3cccnc3)nc2C)c1 | 47.5% (inactive) |
| Cc1ccc(S(=O)(=O)Nc2cccc(Cn3c(=O)[nH]c4ccc(Oc5ncccn5)cc4c3=O)c2)cc1 | 39.6% (inactive) |
| O=C1C(=O)c2c(nc3ccc(C(F)(F)F)cn23)-c2ccccc21 | -65.9% (active) |
| O=c1oc2ccc(Cl)cc2c(=O)n1-c1ccc(F)cc1F | -4.5% (active) |
| C#COc1cccc(Nc2ncnc3ncc(NC(=O)CCl)cc23)c1 | 4.95% [6.25 µM] (active) |
| COc1cc(-c2cc(-c3nc4cc(Cl)c(Cl)cc4[nH]3)[nH]n2)cc(OC)c1OC | 51.7% (inactive) |
| O=C(COc1ccc(/C=C2\C(=O)Nc3ccc(F)cc32)cc1)Nc1ccccc1 | 98.5% (inactive) |
| BrC1=C(Br)C(Br)(Br)C(Br)=C1Br | 97.7% (inactive) |
| Cc1ccc2c(c1)C(=O)/C(=C/c1ncc([N+](=O)[O-])n1C)O2 | 52.4% (inactive) |
| CC(C)(C)OC(=O)Nc1ccc2c(c1)C(NC(=O)Nc1cccc(C#N)c1)CC(C)(C)O2 (stereo not given) | -5.73% (active) |
| C=CCOC(=O)C1=C(C)N(CC)C(=O)NC1c1c(Cl)n(C)c2ccccc12 (stereo not given) | 107% (inactive) |
| O=C(CCc1ccccc1)N1CCN(C(=O)CCc2ccccc2)CC1 | 111% (inactive) |
| O=C(Nc1ccc2ccccc2c1)c1cc2ccccc2cc1O | 123% (inactive) |
| COc1ccc(CNc2ccc3nc(NC(=O)CN4CCCCCC4)sc3c2)cc1 | 46.8% (inactive) |
| O=S(=O)(CCN1CCOCC1)Nc1cc(-c2ccc3ncnc(Nc4ccc(F)c(Cl)c4)c3c2)cnc1Cl | -34.4% (active) |
| CC(=O)Cc1nsc(NC(=O)c2cc(-c3cc(Cl)cc(Cl)c3)oc2C)n1 | 97.6% (inactive) |
